40 compounds from PubChem BioAssay can be followed below.

Active and inactive are the calls of the source. How the calls were made is not given here. Where a SMILES comes first, the peptide text is derived from it. The star is where a group is joined. Boc = CC(C)(C)OC(=O)*

The target in this assay is Pantothenate synthetase (Mycobacterium tuberculosis (strain ATCC 25618 / H37Rv)) (UniProt P9WIL5). Description: Recombinant Mtb pantothenate synthetase (PanC) inhibitors, coupled enzyme, confirmatory (AID 375).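 Further: 0% = full reaction with vehicle and 100% = no enzyme background.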 The following applies: coupled enzyme assay; at 10 µM, stronger effect = higher value.
Chain of Pantothenate synthetase (Mycobacterium tuberculosis (strain ATCC 25618 / H37Rv)) (P9WIL5 whole entry, looked up): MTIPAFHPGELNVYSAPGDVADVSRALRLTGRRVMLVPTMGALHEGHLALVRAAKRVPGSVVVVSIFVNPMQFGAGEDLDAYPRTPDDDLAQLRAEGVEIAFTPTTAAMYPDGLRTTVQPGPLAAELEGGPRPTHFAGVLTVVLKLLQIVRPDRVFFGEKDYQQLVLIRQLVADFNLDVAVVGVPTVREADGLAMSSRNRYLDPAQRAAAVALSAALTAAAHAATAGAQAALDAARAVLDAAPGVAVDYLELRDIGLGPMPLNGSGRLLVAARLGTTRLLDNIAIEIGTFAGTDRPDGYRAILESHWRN
In the case of `COc1ccc(N2CCN(c3nc4c(c(=O)[nH]c(=O)n4C)n3CCCc3ccccc3)CC2)cc1`, the inhibition (commonly the percentage by which the read-out fell short of the control) was 13% (inactive).

As to `CCOC(=O)NC(=O)CSc1nnnn1-c1ccc(Cl)cc1`, the inhibition is 0% (inactive). On to `CCOC(=O)C1=C(c2ccccc2)Nc2nc(C)nn2C1c1cccc(OC)c1OC` (stereo not given), for which the inhibition is 0% (inactive). For `COCCN(CCOC)C(=O)c1sc2nc(-c3ccccc3)cn2c1C` the value was 0% (inactive); for `CC1CCN(S(=O)(=O)c2cn(CC(=O)N3CCN(C)CC3)c(=O)c3ccccc23)CC1`, 4% (inactive).

For `COC(=O)c1ccc(NC(=O)CN2CCN(c3ccc(Cl)cc3)CC2)cc1`, the inhibition was 1% (inactive). Turning to `O=C(NCCN1CCCCCC1)c1ccc(N2CCCC2=O)cc1`, the inhibition is 1% (inactive). Regarding `CCOc1ccccc1-c1nc(-c2ccc(NC(=O)Cc3ccccc3OC)cc2)no1`, the inhibition was 2% (inactive).

Turning to `CC(=O)O[C@]1(C(C)=O)CC[C@H]2[C@@H]3C=C(Cl)C4=CC(=O)CC[C@]4(C)[C@H]3CC[C@@]21C`, the inhibition is 0% (inactive). For the compound `O=C(CCSc1ccccc1)N1CCOCC1`, the inhibition was 0% (inactive).

In the case of `Cc1cccc(C)c1OCc1nnc2c3cnn(C)c3ncn12`, the inhibition is 0% (inactive). For `COc1cccc(-c2cc(C(F)(F)F)n3nc(N)nc3n2)c1`, the inhibition is 2% (inactive).

In the case of `O=C(NCCN1C(=O)C2C3C=CC(C3)C2C1=O)N1CCOCC1` (stereo not given), the inhibition was 0% (inactive). `CN(C)CCC(c1ccc(Br)cc1)c1ccccn1` (stereo not given): the inhibition is 0% (inactive).

Take `Cc1cccc(-n2ncc3c(NCCCn4ccnc4)ncnc32)c1`: the inhibition was 4% (inactive).

In the case of `CCC(=O)c1ccc(O)cc1`, the inhibition is 0% (inactive). For the compound `CN(C)S(=O)(=O)c1cccc(C(=O)Nc2cccnc2)c1`, the inhibition was 0% (inactive). As for `COc1cccc(-c2nc(CS(=O)(=O)CC(=O)Nc3cc(C)ccc3C)c(C)o2)c1`, the inhibition was 0% (inactive). `C=CCNC(=O)CSc1ccc(Cl)cc1`: the inhibition is 0% (inactive).

For `CCCOc1ccccc1NC(=O)c1c(-c2ccccc2)noc1C`, the inhibition is 1% (inactive). With `COc1ccc(NC(=O)C2CCCN2S(=O)(=O)c2cccc3cccnc23)c(OC)c1` (stereo not given), the inhibition is 6% (inactive).

For the compound `CCc1nc(SCC(=O)NCc2ccco2)c2c3c(sc2n1)CCCC3`, the inhibition was 4% (inactive). As to `CCOC(=O)c1c(-c2ccc(C)o2)csc1NC(=O)COC(=O)c1cccs1`, the inhibition is 5% (inactive). With `CCOC(=O)C(CC)Sc1ncnc2nc[nH]c12` (stereo not given) the figure was 0% (inactive). Turning to `Cc1ccc(S(=O)(=O)Cc2ccc(C(=O)N3CCN(Cc4ccccc4)CC3)o2)cc1`, the inhibition was 3% (inactive). `CC(=O)N1CN(C2CCCC2)Cc2c1sc1c2CCCC1`: the inhibition is 0% (inactive). With `COc1ccc(OC)c(NC(=O)c2nnn(Cc3ccc(Br)cc3F)c2N)c1` the figure was 0% (inactive); with `COc1ccc(OC)c(Nc2cc(-c3ccccc3)nc(N)n2)c1`, 1% (inactive).

As to `COc1ccc(-c2cc(C(F)(F)F)n3nc(C(=O)N4CCOCC4)nc3n2)cc1`, the inhibition is 8% (inactive). In the case of `O=C(Nc1ccncc1)C1CCCN(S(=O)(=O)c2cccc3cccnc23)C1` (stereo not given), the inhibition was 0% (inactive).

Turning to `CC(C)(C)C(=O)OCC1OC(n2cnc(C(N)=O)n2)C(O)C1O` (stereo not given), the inhibition was 3% (inactive).

In the case of `CC1CCCCC1NC(=O)CCCc1nc2ccccc2c(=O)[nH]1` (stereo not given), the inhibition was 0% (inactive). On to `COCCn1c(SCC(=O)Nc2cccc(OC)c2)nnc1-c1ccccc1`, for which the inhibition is 4% (inactive).

For the compound `O=C(CSc1nnc(Cc2cccs2)n1Cc1ccco1)Nc1cccc(Cl)c1`, the inhibition is 0% (inactive).

In the case of `C=CCNc1nc2c(c(=O)n(C)c(=O)n2C)n1CCCCCC`, the inhibition was 0% (inactive). As to `CCOC(=O)c1cnc(-n2nc(C)cc2C)nc1NC(C)c1ccccc1` (stereo not given), the inhibition was 0% (inactive). In the case of `CC(C)CC(NC(=O)OC(C)(C)C)C(=O)NC(C(=O)NC(C)C(N)=O)C(C)C` (stereo not drawn) (Boc-Leu-Val-Ala-NH2; configuration not given here), the inhibition is 16% (inactive). For the compound `COC(=O)c1cc(Br)c(=O)n(CCN2CCOCC2)c1`, the inhibition is 0% (inactive). `Cc1nnc2n(-c3ccccc3)c(=O)c3c4c(sc3n12)CCCC4`: the inhibition is 2% (inactive). For `CCSc1nnc(NC(=O)c2cc(C)oc2C)s1` the value was 11% (inactive).
